From PubChem BioAssay (EPA / NIEHS)
Values joined by “and” are separate entries in the source; they are usually repeats but may differ in a detail not shown here. Equal entries are not always repeated. Inconclusive results are not listed. Active and inactive are the calls of the source. The calls were made as follows, unless noted: active = hit-call score of the fitted dose curve at least 0.9, where 1 is the maximum; inactive = score below 0.9.

Tests used:
[1] = BSK_SAg_PBMCCytotoxicity: PBMC Cytotoxicity Assessment in the BioMAP Diversity Plus: SAg Assay (AID 2283093); conditions: primary human HUVEC with PBMC;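 also: PBMC viability measured as Alamar Blue reduction fluorescence at 546/580 nm; fitted both ways against DMSO so a hit may be loss or gain of signal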;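 as to AC50: PBMC superantigen activated with SEB plus TSST-1 one hour after compound addition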
Outline: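 HUVEC/PBMC co-culture; PBMC exposed to chemical 1 h before SEB and TSST-1 activation (20 ng/mL each), incubated 90 h, then Alamar Blue 6 h, fluorescence 546/580 nm. Bidirectional fit versus DMSO baseline.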

[2] = read-out: Interleukin-8 (IL8), CXCL8 (gene 3576); assay: BSK_SAg_IL8: BioMAP Diversity Plus: SAg Assay for Interleukin-8 (IL8) Biomarker Activity (AID 2283094); conditions: primary human HUVEC with PBMC; actives raise or lower the signal
Outline: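 ELISA read-out of IL-8 in a primary human vascular co-culture (umbilical vein endothelium plus PBMC), taken 24 h after compound addition. Values derive from bidirectional fits against DMSO negative controls.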

[3] = BSK_SAg_Proliferation: Cell Proliferation Assessment in the BioMAP Diversity Plus: SAg Assay (AID 2283095); conditions: primary human HUVEC with PBMC;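 also: relative cell number as total protein by SRB absorbance in sub-confluent culture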
Outline: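 Cells (endothelium plus PBMC, human primary) were dosed with chemical, cultured 96 h, fixed in 10% TCA and stained with 0.1% SRB. Absorbance at 560 nm gave relative protein, fitted bidirectionally relative to DMSO.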

[4] = BSK_SAg_SRB: Viability Assessment in the BioMAP Diversity Plus: SAg Assay (AID 2283096); conditions: primary human HUVEC with PBMC;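 also: cells read one day after compound addition; hits may be either gain or loss of signal compared with DMSO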
Outline: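 Human umbilical vein endothelial cells co-cultured with PBMC, read 24 h after compound dosing. Total protein measured by sulforhodamine B staining (0.1% SRB after 10% TCA fixation, absorbance 560 nm); bidirectional fit versus DMSO baseline.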

[5] = target: human CYP1A1, CYP1A1 (gene 1543) (UniProt P04798); assay: NVS_ADME_hCYP1A1: NovaScreen (NVS) CYP450-related Enzyme Activity (ADME) Assay for human CYP1A1 (AID 2283100; active = hit-call score of the fitted dose curve at least 0.9, where 1 is the maximum)
Chain of human CYP1A1, CYP1A1 (gene 1543) (P04798 whole entry, looked up): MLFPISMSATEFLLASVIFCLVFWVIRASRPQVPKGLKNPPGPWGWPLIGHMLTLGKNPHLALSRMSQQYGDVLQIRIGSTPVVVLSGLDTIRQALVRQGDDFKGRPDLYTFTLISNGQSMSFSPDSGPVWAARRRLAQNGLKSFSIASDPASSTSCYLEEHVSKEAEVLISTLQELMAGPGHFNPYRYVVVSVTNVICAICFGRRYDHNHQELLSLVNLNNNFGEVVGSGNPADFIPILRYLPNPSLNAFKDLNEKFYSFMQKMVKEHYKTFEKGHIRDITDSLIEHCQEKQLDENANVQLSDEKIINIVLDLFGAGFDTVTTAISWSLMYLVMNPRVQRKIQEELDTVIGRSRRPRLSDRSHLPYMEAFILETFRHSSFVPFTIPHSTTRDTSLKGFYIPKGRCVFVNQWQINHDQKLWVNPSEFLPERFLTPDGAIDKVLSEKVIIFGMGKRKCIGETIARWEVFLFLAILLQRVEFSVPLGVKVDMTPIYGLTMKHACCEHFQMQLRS
Outline: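 Compounds first went through duplicate single-concentration testing at 10 uM against purified CYP1A1. Those passing a threshold such as 30% inhibition entered singleton dose-response, highest concentration 20 uM. Signal was fluorescence measured after 1 hour.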

[6] = target: human CYP2B6, CYP2B6 (gene 1555) (UniProt P20813); assay: NVS_ADME_hCYP2B6: NovaScreen (NVS) CYP450-related Enzyme Activity (ADME) Assay for human CYP2B6 (AID 2283101; active = hit-call score of the fitted dose curve at least 0.9, where 1 is the maximum)
Chain of human CYP2B6, CYP2B6 (gene 1555) (P20813 whole entry, looked up): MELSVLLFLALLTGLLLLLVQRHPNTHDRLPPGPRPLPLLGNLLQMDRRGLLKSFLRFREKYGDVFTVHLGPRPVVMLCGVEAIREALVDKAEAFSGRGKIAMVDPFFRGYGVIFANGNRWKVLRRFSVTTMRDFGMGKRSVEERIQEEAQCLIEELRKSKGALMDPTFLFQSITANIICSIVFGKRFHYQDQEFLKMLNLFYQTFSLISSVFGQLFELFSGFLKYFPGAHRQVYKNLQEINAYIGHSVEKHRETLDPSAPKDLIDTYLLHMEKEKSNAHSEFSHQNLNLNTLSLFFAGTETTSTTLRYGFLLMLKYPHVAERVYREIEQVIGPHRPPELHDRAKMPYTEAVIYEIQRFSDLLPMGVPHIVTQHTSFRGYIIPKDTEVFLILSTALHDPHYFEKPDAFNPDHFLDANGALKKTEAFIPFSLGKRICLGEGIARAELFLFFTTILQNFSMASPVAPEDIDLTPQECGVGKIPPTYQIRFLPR
Outline: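 Recombinant human CYP2B6 with fluorogenic substrate, read by fluorescence intensity 1 h after dosing. Primary screen in duplicate at 10 uM, actives followed in concentration series; signal loss relative to acetonitrile control.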

[7] = target: human CYP1A2, CYP1A2 (gene 1544) (UniProt P05177); assay: NVS_ADME_hCYP1A2: NovaScreen (NVS) CYP450-related Enzyme Activity (ADME) Assay for human CYP1A2 (AID 2283102; active = hit-call score of the fitted dose curve at least 0.9, where 1 is the maximum;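 also: fluorescence from turnover of a fluorogenic substrate by recombinant insect-cell CYP1A2; potency for inhibition since loss of fluorescence marks reduced CYP1A2 activity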)
Chain of human CYP1A2, CYP1A2 (gene 1544) (P05177 whole entry, looked up): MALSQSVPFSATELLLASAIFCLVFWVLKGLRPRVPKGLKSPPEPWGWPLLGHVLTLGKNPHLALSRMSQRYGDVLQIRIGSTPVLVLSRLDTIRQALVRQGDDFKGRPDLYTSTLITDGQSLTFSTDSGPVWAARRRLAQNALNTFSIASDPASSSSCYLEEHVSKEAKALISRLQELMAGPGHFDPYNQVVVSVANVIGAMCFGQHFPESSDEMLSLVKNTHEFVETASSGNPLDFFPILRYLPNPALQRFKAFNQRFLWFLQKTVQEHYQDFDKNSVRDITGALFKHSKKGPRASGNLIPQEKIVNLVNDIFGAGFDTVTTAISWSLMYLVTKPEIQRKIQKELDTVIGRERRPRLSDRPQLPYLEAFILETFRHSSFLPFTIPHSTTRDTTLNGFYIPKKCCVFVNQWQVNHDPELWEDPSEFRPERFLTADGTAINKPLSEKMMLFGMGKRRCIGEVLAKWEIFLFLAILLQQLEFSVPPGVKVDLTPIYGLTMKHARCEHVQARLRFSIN
Outline: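 Compounds were tested at 10 uM in duplicate against recombinant CYP1A2 produced in insect cells. Enzyme activity was measured by fluorescence 0.5 h after dosing, with loss of signal versus acetonitrile control. Active compounds were re-tested in concentration series.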

[8] = target: human CYP2D6, CYP2D6 (gene 1565) (UniProt P10635); assay: NVS_ADME_hCYP2D6: NovaScreen (NVS) CYP450-related Enzyme Activity (ADME) Assay for human CYP2D6 (AID 2283107; active = hit-call score of the fitted dose curve at least 0.9, where 1 is the maximum)
Chain of human CYP2D6, CYP2D6 (gene 1565) (P10635 whole entry, looked up): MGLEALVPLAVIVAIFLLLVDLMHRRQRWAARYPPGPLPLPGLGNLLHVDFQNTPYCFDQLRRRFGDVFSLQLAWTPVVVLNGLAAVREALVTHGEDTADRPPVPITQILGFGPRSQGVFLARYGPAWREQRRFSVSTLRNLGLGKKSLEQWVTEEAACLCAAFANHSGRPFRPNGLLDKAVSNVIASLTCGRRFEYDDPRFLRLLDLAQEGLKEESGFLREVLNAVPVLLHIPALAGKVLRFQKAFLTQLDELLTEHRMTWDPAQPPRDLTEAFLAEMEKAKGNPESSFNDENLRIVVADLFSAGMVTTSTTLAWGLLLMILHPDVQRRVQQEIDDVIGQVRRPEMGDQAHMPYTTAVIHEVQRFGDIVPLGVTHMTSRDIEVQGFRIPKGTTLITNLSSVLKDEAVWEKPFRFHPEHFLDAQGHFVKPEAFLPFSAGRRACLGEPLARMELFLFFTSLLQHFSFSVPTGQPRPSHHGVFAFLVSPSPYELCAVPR
Outline: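 Compounds were first tested in duplicate at 10 uM against recombinant enzyme produced in insect cells, with substrate turnover measured by fluorescence after 1 hour. Decreased signal, referenced to acetonitrile vehicle, was taken as reduced enzyme activity. Active chemicals went on to concentration-response testing.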

[9] = target: Cytochrome P450 2C19 (Homo sapiens) (UniProt P33261); assay: NVS_ADME_hCYP2C19: NovaScreen (NVS) CYP450-related Enzyme Activity (ADME) Assay for human CYP2C19 (AID 2283113; active = hit-call score of the fitted dose curve at least 0.9, where 1 is the maximum;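 as to AC50: potency for inhibition seen as loss of fluorescent signal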)
Outline: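 Chemicals first screened in duplicate at 10 uM against recombinant human enzyme produced in insect cells; confirmed actives then run as concentration series. Fluorogenic substrate turnover read by fluorescence after 1 h, normalised to acetonitrile.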

[10] = target: human CYP2C9, CYP2C9 (gene 1559) (UniProt P11712); assay: NVS_ADME_hCYP2C9: NovaScreen (NVS) CYP450-related Enzyme Activity (ADME) Assay for human CYP2C9 (AID 2283108; active = hit-call score of the fitted dose curve at least 0.9, where 1 is the maximum)
Chain of human CYP2C9, CYP2C9 (gene 1559) (P11712 whole entry, looked up): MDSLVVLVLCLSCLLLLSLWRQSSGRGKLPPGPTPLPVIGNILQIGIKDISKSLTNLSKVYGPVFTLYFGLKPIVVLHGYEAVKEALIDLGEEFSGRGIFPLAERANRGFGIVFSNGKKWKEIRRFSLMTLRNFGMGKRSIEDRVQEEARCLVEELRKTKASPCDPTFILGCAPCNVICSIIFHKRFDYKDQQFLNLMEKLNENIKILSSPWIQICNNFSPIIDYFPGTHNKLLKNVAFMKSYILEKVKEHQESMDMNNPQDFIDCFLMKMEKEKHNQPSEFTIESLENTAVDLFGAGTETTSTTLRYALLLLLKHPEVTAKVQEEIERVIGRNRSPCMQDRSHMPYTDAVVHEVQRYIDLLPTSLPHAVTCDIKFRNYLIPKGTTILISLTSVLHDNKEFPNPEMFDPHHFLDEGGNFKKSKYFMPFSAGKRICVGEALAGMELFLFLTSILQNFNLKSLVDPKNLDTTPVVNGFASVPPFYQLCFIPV
Outline: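 Recombinant human CYP2C9 expressed in SF9 cells, fluorogenic substrate, fluorescence read 0.75 h after dosing. Chemicals first run in duplicate at 10 uM, with actives followed in concentration series; loss of signal versus acetonitrile baseline.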

[11] = target: Cytochrome P450 3A4 (Homo sapiens) (UniProt P08684); assay: NVS_ADME_hCYP3A4: NovaScreen (NVS) CYP450-related Enzyme Activity (ADME) Assay for human CYP3A4 (AID 2283110; active = hit-call score of the fitted dose curve at least 0.9, where 1 is the maximum)
Chain of Cytochrome P450 3A4 (Homo sapiens) (P08684 whole entry, looked up): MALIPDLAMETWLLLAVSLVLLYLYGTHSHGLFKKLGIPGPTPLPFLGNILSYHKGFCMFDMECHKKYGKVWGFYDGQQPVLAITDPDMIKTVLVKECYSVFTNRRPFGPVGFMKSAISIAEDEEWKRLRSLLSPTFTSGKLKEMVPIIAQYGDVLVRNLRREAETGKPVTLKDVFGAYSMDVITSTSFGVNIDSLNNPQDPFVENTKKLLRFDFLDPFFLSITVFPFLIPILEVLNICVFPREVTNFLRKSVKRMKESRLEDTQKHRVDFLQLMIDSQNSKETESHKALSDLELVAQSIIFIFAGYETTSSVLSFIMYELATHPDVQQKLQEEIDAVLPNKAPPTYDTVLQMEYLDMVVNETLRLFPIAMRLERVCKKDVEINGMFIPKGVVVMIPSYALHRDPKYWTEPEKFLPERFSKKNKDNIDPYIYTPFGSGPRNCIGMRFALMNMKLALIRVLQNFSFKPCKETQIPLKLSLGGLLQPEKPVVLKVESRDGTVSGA
Outline: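 Cell-free recombinant enzyme expressed in insect cells; fluorescent substrate turnover read after 0.33 h, acetonitrile as negative control. Primary screen in duplicate at 10 uM, actives then tested in concentration series.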

[12] = target: human CYP19A1, CYP19A1 (gene 1588) (UniProt P11511); assay: NVS_ADME_hCYP19A1: NovaScreen (NVS) CYP450-related Enzyme Activity (ADME) Assay for human CYP19A1 (AID 2283098; active = hit-call score of the fitted dose curve at least 0.9, where 1 is the maximum)
Chain of human CYP19A1, CYP19A1 (gene 1588) (P11511 whole entry, looked up): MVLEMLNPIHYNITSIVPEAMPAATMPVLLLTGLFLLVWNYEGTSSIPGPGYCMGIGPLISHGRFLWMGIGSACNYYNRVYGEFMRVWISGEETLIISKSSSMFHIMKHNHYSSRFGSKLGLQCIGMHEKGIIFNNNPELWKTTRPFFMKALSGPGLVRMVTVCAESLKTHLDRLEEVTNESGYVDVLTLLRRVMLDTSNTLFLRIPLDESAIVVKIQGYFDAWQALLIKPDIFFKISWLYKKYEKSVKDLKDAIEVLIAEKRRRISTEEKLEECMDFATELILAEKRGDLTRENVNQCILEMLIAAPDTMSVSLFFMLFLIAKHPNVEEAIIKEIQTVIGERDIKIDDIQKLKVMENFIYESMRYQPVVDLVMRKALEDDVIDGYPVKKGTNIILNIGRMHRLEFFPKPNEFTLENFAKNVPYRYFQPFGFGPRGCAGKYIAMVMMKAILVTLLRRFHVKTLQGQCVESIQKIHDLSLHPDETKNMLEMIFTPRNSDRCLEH
Outline: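 Recombinant enzyme in a cell-free format, read 0.5 h after dosing by fluorescence from a fluorogenic substrate. Loss of signal was fitted against acetonitrile as baseline. Primary screen in duplicate at 10 uM, actives then tested in concentration series.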

[13] = target: rat CYP2A2, Cyp2a2 (gene 24895) (UniProt P15149); assay: NVS_ADME_rCYP2A2: NovaScreen (NVS) CYP450-related Enzyme Activity (ADME) Assay for rat CYP2A2 (AID 2283116; active = hit-call score of the fitted dose curve at least 0.9, where 1 is the maximum)
Chain of rat CYP2A2, Cyp2a2 (gene 24895) (P15149 whole entry, looked up): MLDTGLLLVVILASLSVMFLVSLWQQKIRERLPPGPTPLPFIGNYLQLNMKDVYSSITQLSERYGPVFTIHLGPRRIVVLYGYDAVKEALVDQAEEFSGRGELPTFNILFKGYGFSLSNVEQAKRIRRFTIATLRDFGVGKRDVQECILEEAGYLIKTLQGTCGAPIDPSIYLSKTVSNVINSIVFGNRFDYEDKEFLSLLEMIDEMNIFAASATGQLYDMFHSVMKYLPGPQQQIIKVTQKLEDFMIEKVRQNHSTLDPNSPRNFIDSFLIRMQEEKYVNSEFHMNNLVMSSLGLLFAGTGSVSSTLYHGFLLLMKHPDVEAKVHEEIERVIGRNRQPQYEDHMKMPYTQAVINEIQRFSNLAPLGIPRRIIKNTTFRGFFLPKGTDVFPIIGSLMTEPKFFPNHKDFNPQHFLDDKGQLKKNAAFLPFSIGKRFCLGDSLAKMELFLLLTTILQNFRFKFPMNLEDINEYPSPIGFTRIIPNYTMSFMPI
Outline: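 Cell-free recombinant rat CYP2A2 activity with fluorogenic substrate, fluorescence read 0.2 h after dosing. Chemicals screened at 10 uM in duplicate, hits then run in concentration-response up to 20 uM; signal loss versus acetonitrile baseline.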

[14] = target: human CYP2A6, CYP2A6 (gene 1548) (UniProt P11509); assay: NVS_ADME_hCYP2A6: NovaScreen (NVS) CYP450-related Enzyme Activity (ADME) Assay for human CYP2A6 (AID 2283099; active = hit-call score of the fitted dose curve at least 0.9, where 1 is the maximum)
Chain of human CYP2A6, CYP2A6 (gene 1548) (P11509 whole entry, looked up): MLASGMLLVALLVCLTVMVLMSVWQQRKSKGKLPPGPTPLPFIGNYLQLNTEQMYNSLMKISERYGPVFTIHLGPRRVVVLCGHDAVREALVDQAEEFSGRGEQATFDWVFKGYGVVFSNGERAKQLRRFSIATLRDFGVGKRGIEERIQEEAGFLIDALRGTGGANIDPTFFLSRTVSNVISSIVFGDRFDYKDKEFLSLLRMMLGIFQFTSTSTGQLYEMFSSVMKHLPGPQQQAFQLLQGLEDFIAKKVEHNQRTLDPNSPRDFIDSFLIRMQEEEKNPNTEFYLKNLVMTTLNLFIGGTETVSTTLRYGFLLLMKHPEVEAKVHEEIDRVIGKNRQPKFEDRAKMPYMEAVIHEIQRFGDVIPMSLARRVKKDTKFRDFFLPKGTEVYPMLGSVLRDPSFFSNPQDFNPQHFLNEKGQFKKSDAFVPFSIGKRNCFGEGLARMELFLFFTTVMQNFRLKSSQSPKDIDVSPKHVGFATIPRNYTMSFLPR
Outline: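 Recombinant human CYP2A6 from insect cells was incubated with chemical for 0.5 h and activity read by fluorescence. Single-concentration duplicates at 10 uM preceded concentration-response testing to 20 uM, with activity referenced to acetonitrile.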

Measured: AC50

CN(C)c1ccc(C(=C2C=CC(=[N+](C)C)C=C2)c2ccc(N(C)C)cc2)cc1
active: [1] 5.83 µM | [2] 0.148 µM | [3] 0.693 µM | [4] 7.53 µM | [5] 2.02 µM | [6] 6.7 µM | [7] 6.67 µM | [8] 2.86 µM | [9] 3.32 µM

O=C1O[C@H]([C@@H](O)CO)C(O)=C1O
inactive: [1] | [2] | [3] | [4]

O=C(O)c1ccccc1C(=O)OCc1ccccc1
inactive: [1] | [2] | [3] | [4]

O=C(OCCCCCCOC(=O)c1ccccc1)c1ccccc1
inactive: [1] | [2] | [3] | [4]
active: [7] 5.42 µM

CCN(CC)C(=O)c1cc(S(=O)(=O)Cc2ccccc2)c(N2CCC(c3ccccc3)CC2)cc1N(CC)CCN(C)C
active: [1] 6.84 µM | [2] 5.2 µM | [3] 5.1 µM | [4] 12.7 µM | [8] 5.11 µM | [10] 12.5 µM | [11] 4.11 µM | [9] 3.48 µM

CN1C(=O)N(c2ccccc2Br)Cc2cnc(Nc3ccc4c(c3)OCC(CO)O4)nc21 (configuration not stated)
active: [1] 1.87 µM | [3] 1.52 µM | [4] 2.23 µM

O=c1[nH]sc2ccccc12
active: [1] 3.66 µM | [2] 23.2 µM | [3] 0.77 µM | [4] 26.8 µM | [5] 5.11 µM | [6] 0.721 µM

Cc1cc2c(cc1C(F)(F)F)N(C(=O)Nc1ccc(Oc3cccnc3C)nc1)CC2
inactive: [1] | [2] | [3] | [4]

O=C(O)Cn1c(=O)n(Cc2ccc(Br)cc2F)c(=O)c2ccc(Cl)cc21
inactive: [1] | [2] | [3] | [4]

NC(=O)c1nc(-c2cccc(-c3cc(F)ccc3OCC(F)(F)C(F)(F)F)c2)n[nH]1
active: [1] 35.7 µM | [2] 18.2 µM | [3] 26.2 µM | [4] 32.7 µM

Clc1cc(Cl)c2c(c1)N=C1CCCCCN1C2
inactive: [1] | [2] | [3] | [4]
active: [5] 0.764 µM | [7] 2.34 µM | [8] 2.71 µM

c1ccc2n[nH]nc2c1
inactive: [1] | [2] | [3] | [4]

CCCCCCCC[Si](OCC)(OCC)OCC
inactive: [3]
active: [1] 18.7 µM | [4] 31.7 µM

CC1=CC(=O)/C(=C(/C)O)C(=O)O1
inactive: [1] | [2] | [3] | [4] | [12]

Cc1cccc2ccccc12
inactive: [1] | [2] | [3] | [4] | [9]

O=C(O)Cc1cc(I)c(Oc2ccc(O)c(I)c2)c(I)c1
active: [3] 11.8 µM
inactive: [1] | [2] | [4] | [12] | [9]

CCCCOC(=O)CC(CC(=O)OCCCC)(OC(C)=O)C(=O)OCCCC
active: [9] 3.7 µM and 9.42 µM
inactive: [1] | [2] | [3] | [4] | [10] | [13]

CC[C@H](NC(=O)c1cc(F)ccc1NS(=O)(=O)c1cccc2cccnc12)c1ccccc1
inactive: [1] | [4] | [14] | [11]
active: [2] 8.99 µM | [3] 22.5 µM

COCC(C)OCC(C)OCC(C)O (configuration not stated)
inactive: [1] | [3] | [4]
